# Out of some 3,200 compounds screened, about 110 (3.4%) showed an effect of 50% or more. Shown is part of a subset that was picked to be rich in strong results.
# Tested on: T1, V. cholerae SAD30
# T1 construct: SAD30
# Set-up: species or system S. aureus MSSA476 (TSB) or V. cholerae SAD30 (LB); 384-well bacterial growth screen at 25 uM, OD600 relative to DMSO control
# Details: relative growth, OD600, LB; 25 µM; inhibitor
row,SMILES,% of control remaining
1,"C=CC(=O)N1CCC(NC(C)=O)(c2noc(C)n2)C1 (stereo not shown) [2-G16, N-[3-(5-methyl-1,2,4-oxadiazol-3-yl)-1-(prop-2-enoyl)pyrrolidin-3-yl]acetamide]",100.077%
2,"CCN(Cc1ccc(Cl)s1)C(=O)CCl [6-M11, 2-chloro-N-[(5-chlorothiophen-2-yl)methyl]-N-ethylacetamide]",83.1169%
3,"Cc1cc(CO[C@H]2CC[C@H](NC(=O)CCl)CC2)on1 [6-K19, 2-chloro-N-[(1r,4r)-4-[(3-methyl-1,2-oxazol-5-yl)methoxy]cyclohexyl]acetamide]",92.9756%
4,"CC(Cl)C(=O)NCc1ccon1 (stereo not shown) [7-I13, 2-chloro-N-[(1,2-oxazol-3-yl)methyl]propanamide]",79.9604%
5,"CC(Cl)C(=O)N1CCN(C(=O)C(F)(F)F)C2(CCCCC2)C1 (stereo not shown) [7-K06, 2-chloro-1-[1-(2,2,2-trifluoroacetyl)-1,4-diazaspiro[5.5]undecan-4-yl]propan-1-one]",75.3345%
6,"O=C1C=CC(=O)N1CCc1ccccc1 [10-E20, 1-(2-phenylethyl)-2,5-dihydro-1H-pyrrole-2,5-dione]",27.5862%
7,"O=C(CCl)Cc1ccc(Cl)cc1Cl [10-A15, 1-chloro-3-(2,4-dichlorophenyl)propan-2-one]",22.1313%
8,"O=C(CCl)c1ccc(NC(=O)c2ccccc2)cc1 [10-B06, N-[4-(2-chloroacetyl)phenyl]benzamide]",21.5079%
9,"CCOc1ccc2nc(NC(=O)CCl)sc2c1 [4-L10, 2-chloro-N-(6-ethoxy-1,3-benzothiazol-2-yl)acetamide]",94.3714%
10,"CC(Cl)C(=O)N1CCN(C(=O)Cc2cccc(Cl)c2)C(C)C1 (stereo not drawn) [7-E20, 2-chloro-1-{4-[2-(3-chlorophenyl)acetyl]-3-methylpiperazin-1-yl}propan-1-one]",74.6737%
11,"C=CC(=O)Nc1cc(NC(=O)C2CCC2)ccc1F [2-E10, N-[4-fluoro-3-(prop-2-enamido)phenyl]cyclobutanecarboxamide]",92.0486%
12,"C=CC(=O)NCCn1nc(C)cc1C [3-M13, N-[2-(3,5-dimethyl-1H-pyrazol-1-yl)ethyl]prop-2-enamide]",97.7357%
13,"O=C1CCc2cc(C(=O)CCl)ccc2N1 [10-M03, 6-(2-chloroacetyl)-1,2,3,4-tetrahydroquinolin-2-one]",23.534%
14,"Cc1cc(C(=O)C(C)Cl)c(C)n1-c1ccc(OC(F)F)cc1 (stereo not shown) [10-E10, 2-chloro-1-{1-[4-(difluoromethoxy)phenyl]-2,5-dimethyl-1H-pyrrol-3-yl}propan-1-one]",97.7206%
15,"CCn1cc(NC(=O)CCl)cn1.Cl [6-I15, 2-chloro-N-(1-ethyl-1H-pyrazol-4-yl)acetamide hydrochloride]",98.4359%
16,"O=C1C=CC(=O)N1c1cnccn1 [10-P07, 1-(pyrazin-2-yl)-2,5-dihydro-1H-pyrrole-2,5-dione]",97.4089%
17,"COc1ccc(C(=O)C(C)Cl)c(OC)c1 (stereo not shown) [10-J17, 2-chloro-1-(2,4-dimethoxyphenyl)propan-1-one]",98.0323%
18,"COC(=O)c1sccc1N1C(=O)C=CC1=O [10-A07, methyl 3-(2,5-dioxo-2,5-dihydro-1H-pyrrol-1-yl)thiophene-2-carboxylate]",26.4952%
19,"Cc1ccccc1NC(=O)C(C#N)=Cc1cc2c(cc1[N+](=O)[O-])OCO2 [9-P11, 2-cyano-N-(2-methylphenyl)-3-(6-nitro-1,3-dioxaindan-5-yl)prop-2-enamide]",84.5003%
20,"CN(Cc1ccc(N(C)C)cc1)C(=O)CCl.Cl [5-F06, 2-chloro-N-{[4-(dimethylamino)phenyl]methyl}-N-methylacetamide hydrochloride]",92.298%
21,"Cc1cc(C=C(C#N)C(=O)Nc2nccs2)cc(C)c1O [9-D13, 2-cyano-3-(4-hydroxy-3,5-dimethylphenyl)-N-(1,3-thiazol-2-yl)prop-2-enamide]",84.7723%
22,"NC(=O)CCc1ccc(C(=O)CCl)cc1 [10-I03, 3-[4-(2-chloroacetyl)phenyl]propanamide]",70.7578%
23,"CC(Cl)C(=O)Nc1c(Cl)cccc1Cl (stereo not drawn) [4-B16, 2-chloro-N-(2,6-dichlorophenyl)propanamide]",102.653%
24,"O=C(CCl)c1ccc2c(c1)-c1ccccc1C2 [10-H17, 2-chloro-1-(9H-fluoren-3-yl)ethan-1-one]",91.4865%
25,"O=C(CCl)c1c[nH]c2ccc(F)cc12 [10-O11, 2-chloro-1-(5-fluoro-1H-indol-3-yl)ethan-1-one]",23.3781%
26,"C=CC(=O)Nc1c(OC)nc(Cl)nc1OC [1-B14, N-(2-chloro-4,6-dimethoxypyrimidin-5-yl)prop-2-enamide]",48.0864%

row,SMILES,% of control remaining
1,"Cc1ccc2nc(-c3ccc(N4C(=O)C=CC4=O)cc3)sc2c1 [10-K18, 1-[4-(6-methyl-1,3-benzothiazol-2-yl)phenyl]-2,5-dihydro-1H-pyrrole-2,5-dione]",99.1233%
2,"Cn1ccc(C(=O)CCl)c1 [10-D08, 2-chloro-1-(1-methyl-1H-pyrrol-3-yl)ethan-1-one]",103.176%
3,"O=C(CCl)N1N=C(c2cccs2)CC1c1cccc(O)c1 (stereo not drawn) [6-L04, 2-chloro-1-[5-(3-hydroxyphenyl)-3-(thiophen-2-yl)-4,5-dihydro-1H-pyrazol-1-yl]ethan-1-one]",102.076%
4,"O=C(O)c1csc(C(=O)CCl)c1 [10-E22, 5-(2-chloroacetyl)thiophene-3-carboxylic acid]",102.864%
5,"COc1ccc(Cc2cnc(NC(=O)CCl)s2)cc1 [4-F17, 2-chloro-N-{5-[(4-methoxyphenyl)methyl]-1,3-thiazol-2-yl}acetamide]",111.451%
6,"O=C(CCl)Nc1ccccc1Sc1ccc(Cl)cc1 [4-O13, 2-chloro-N-{2-[(4-chlorophenyl)sulfanyl]phenyl}acetamide]",72.9782%
7,"C=CC(=O)Nc1ccc(C)cc1S(=O)(=O)N1CCOCC1 [1-O13, N-[4-methyl-2-(morpholine-4-sulfonyl)phenyl]prop-2-enamide]",87.2945%
8,"O=C1C=CC(=O)N1c1cccc(O)c1 [10-O07, 1-(3-hydroxyphenyl)-2,5-dihydro-1H-pyrrole-2,5-dione]",26.4952%
9,"N#CC(=Cc1ccc(C#N)cc1)C(=O)N1CCCC1 [9-P21, 4-[2-cyano-2-(pyrrolidine-1-carbonyl)eth-1-en-1-yl]benzonitrile]",93.8817%
10,"C=CC(=O)NCc1nc2ccccc2n1C1CC1 [2-N03, N-[(1-cyclopropyl-1H-1,3-benzodiazol-2-yl)methyl]prop-2-enamide]",105.172%
11,"CCn1nc(C)c(CN(C)C(=O)CCl)c1C [5-A10, 2-chloro-N-[(1-ethyl-3,5-dimethyl-1H-pyrazol-4-yl)methyl]-N-methylacetamide]",104.907%
12,"Cc1cccc(C=C(C#N)C(=O)Nc2ccc(C(=O)O)cc2)c1 [8-M21, 4-[2-cyano-3-(3-methylphenyl)prop-2-enamido]benzoic acid]",75.7988%
13,"COc1ccc(CCN2C(=O)C=CC2=O)cc1 [10-A05, 1-[2-(4-methoxyphenyl)ethyl]-2,5-dihydro-1H-pyrrole-2,5-dione]",35.8465%
14,"CCN(c1ccc(C(=O)CCl)cc1)S(C)(=O)=O [10-F04, N-[4-(2-chloroacetyl)phenyl]-N-ethylmethanesulfonamide]",100.994%
15,"CN(C(=O)CCl)C1CCN(c2ccccc2F)C1=O (stereo not drawn) [5-A18, 2-chloro-N-[1-(2-fluorophenyl)-2-oxopyrrolidin-3-yl]-N-methylacetamide]",104.066%
16,"C=CC(=O)Nc1sc2c(c1C(N)=O)CCCCC2 [1-F21, 2-(prop-2-enamido)-4H,5H,6H,7H,8H-cyclohepta[b]thiophene-3-carboxamide]",88.1913%
17,"O=C(CCl)N1CCN(S(=O)(=O)c2cccc([N+](=O)[O-])c2)CC1 [4-C19, 2-chloro-1-[4-(3-nitrobenzenesulfonyl)piperazin-1-yl]ethan-1-one]",91.0934%
18,"O=C(CCl)Nc1cc(Cl)cc(Cl)c1 [4-K09, 2-chloro-N-(3,5-dichlorophenyl)acetamide]",84.8825%
19,"Cc1nc(C#N)c(N2CCN(C(=O)CCl)CC2)o1 [5-L18, 5-[4-(2-chloroacetyl)piperazin-1-yl]-2-methyl-1,3-oxazole-4-carbonitrile]",96.3329%
20,"COc1cccc([C@H]2C[C@H](N(C)C(=O)C(C)Cl)C2)c1 (stereo partly drawn) [6-B17, 2-chloro-N-methyl-N-[(1r,3r)-3-(3-methoxyphenyl)cyclobutyl]propanamide]",89.6388%
21,"O=C(CCl)Nc1cccc(S(=O)(=O)N2CCOCC2)c1 [4-P08, 2-chloro-N-[3-(morpholine-4-sulfonyl)phenyl]acetamide]",121.458%
22,"CC(Cl)C(=O)N1CCn2c(C#N)ccc2C1C (stereo not shown) [6-F22, 2-(2-chloropropanoyl)-1-methyl-1H,2H,3H,4H-pyrrolo[1,2-a]pyrazine-6-carbonitrile]",96.0091%
23,"O=C(CCl)NCCc1cccc2c1Oc1ccccc1O2 [7-J18, 2-chloro-N-[2-(oxanthren-1-yl)ethyl]acetamide]",77.317%
24,"CCOC(=O)C(C#N)=Cc1ccc(N2C(=O)C=CC2=O)cc1 [10-N11, ethyl 2-cyano-3-[4-(2,5-dioxo-2,5-dihydro-1H-pyrrol-1-yl)phenyl]prop-2-enoate]",96.6297%
25,"CC(Cl)C(=O)c1ccc(F)c(F)c1 (stereo not drawn) [10-A17, 2-chloro-1-(3,4-difluorophenyl)propan-1-one]",103.955%
26,"CC(Cl)C(=O)N1CCN(Cc2cc(=O)n3ccsc3n2)CC1 (stereo not shown) [6-P17, 7-{[4-(2-chloropropanoyl)piperazin-1-yl]methyl}-5H-[1,3]thiazolo[3,2-a]pyrimidin-5-one]",97.5258%

# Source: PMC11995724, “Antibiotic target discovery by integrated phenotypic and activity-based profiling of electrophilic fragments” (Cell chemical biology, 2025)
